The text below walks through data of PubChem BioAssay (Tox21).

A number with no mark means an inactive call. Records with an inconclusive call do not appear. Activity calls are given as the source filed them. Calls follow the shape of the dose curve; as a rule, active = well fitted curve in the direction sought with a large enough effect in the repeat runs; inconclusive = weak or mixed curves; inactive = no such curve, though single readings can be large; an effect the other way counts as inactive or inconclusive.

The nature of assay [1]: A CellTox Green Cytotoxicity Assay to monitor cytotoxicity in HepG2 cells - 0 hour (AID 1224882). Also: nearly all actives have a fitted effect of over 35% in size. Also: potency is read from the fitted curve at half-maximal effect. Summed up: (§1)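 Continuous culture of HepG2 cells with a membrane-impermeant DNA dye; rising fluorescence marks dead cells. Compound exposure lasted up to 40 h at 37 C, with reads every 8 h from 0 h.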
The nature of assay [2]: A CellTox Green Cytotoxicity Assay to monitor cytotoxicity in HepG2 cells - 32 hour (AID 1224883). Also: nearly all actives have a fitted effect of over 50% in size. Also: potency is read from the fitted curve at half-maximal effect. The procedure, abridged:
as §1

Assay [3] is described as follows: qHTS RealTime-Glo MT Cell Viability Assay in HepG2 cells - 16 hour (AID 1224885). Also: nearly all actives have a fitted effect of over 50% in size. The procedure, abridged:
(§2)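 Compound treatment began 5 h after plating HepG2 cells (600/well) with NanoLuc luciferase and prosubstrate. Plates stayed at 37 C for 40 h; luminescence was captured at six time points, 0 h through 40 h.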

Assay [4] can be described thus: qHTS RealTime-Glo MT Cell Viability Assay in HEK293 cells - 8 hour (AID 1224887). Also: nearly all actives have a fitted effect of over 50% in size. Also: potency is read from the fitted curve at half-maximal effect. As to activity change, negative = cytotoxicity: top concentration of the series differs between compounds. Summed up:
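qHTS format; HEK293 cells with NanoLuc/prosubstrate reagent, 37 C/5% CO2 for 5 h pre-dosing; compounds 23 nL in DMSO; luminescence at each time point reflects viable cells.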
Background: In qHTS, concentration-response curves come from the screen itself.

Assay [5] is described as follows: A CellTox Green Cytotoxicity Assay to monitor cytotoxicity in HepG2 cells - 8 hour (AID 1224890). Also: nearly all actives have a fitted effect of over 45% in size. The procedure, abridged:
as §1

Assay [6] in a line: A CellTox Green Cytotoxicity Assay to monitor cytotoxicity in HEK293 cells - 8 hour (AID 1224884). Also: nearly all actives have a fitted effect of over 35% in size. Summed up:
(§3)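 Each value comes from one timepoint of a single continuous run in which HEK293 cells with CellTox Green were exposed to compound for up to 40 h at 37 C, dye fluorescence rising with cell death.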

Assay [7] can be described thus: qHTS RealTime-Glo MT Cell Viability Assay in HEK293 cells - 24 hour (AID 1224886). Also: nearly all actives have a fitted effect of over 50% in size. Also: potency is read from the fitted curve at half-maximal effect. As to activity change, negative = cytotoxicity: top concentration of the series differs between compounds. The procedure, abridged:
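Quantitative high-throughput screen of the Tox21 10K library in HEK293: cells and RealTime-Glo reagents plated together, compound added at 5 h, luminescence monitored through 40 h at 37 C.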

The nature of assay [8]: qHTS RealTime-Glo MT Cell Viability Assay in HepG2 cells - 0 hour (AID 1224889). Also: nearly all actives have a fitted effect of over 50% in size. The procedure, abridged:
as §2

Assay [9] can be described thus: A CellTox Green Cytotoxicity Assay to monitor cytotoxicity in HEK293 cells - 16 hour (AID 1224888). Also: nearly all actives have a fitted effect of over 35% in size. Summed up:
as §3

Assay [10] is described as follows: A CellTox Green Cytotoxicity Assay to monitor cytotoxicity in HEK293 cells - 32 hour (AID 1224881). Also: nearly all actives have a fitted effect of over 40% in size. Summed up:
as §3
% is scaled to controls: 0 for no effect and ±100 for the full control effect.

Take `CCCOC(C(=O)OC1CCN(C)CC1)(c1ccccc1)c1ccccc1`: the Potency entry in assay [1], in [3], in [4] and in [5] was “inactive” each time. Moreover, the Potency in assay [2] was 21.3 µM (active).

As for `CCCCC`, the Potency entry in assay [1], in [2], in assay [6], in assay [3], in assay [7] and in [4] was “inactive” each time. The Potency entry in [8] and in assay [5] was “inactive” in each case.

`COc1cc(C(=O)OCCCN2CCCN(CCCOC(=O)c3cc(OC)c(OC)c(OC)c3)CC2)cc(OC)c1OC`: the Potency result in [1], in assay [6], in assay [3], in [9], in assay [8] and in assay [5] was “inactive” throughout. In addition, the Potency in assay [7] is 8.49 µM (active); in assay [4], 9.52 µM (active).

Regarding `CCC(C)c1cc(C(C)(C)C)c(O)c(C(C)(C)C)c1` (centres undefined), the Potency result in assay [1], in [2], in assay [3], in [7], in assay [4] and in [8] was “inactive” in each case. Also, the Potency entry in assay [5] was “inactive”.

As to `CCOc1ccc(O)cc1`, the Potency result in assay [10], in assay [1], in assay [3], in assay [9], in [8] and in assay [5] was “inactive” in each case.

Regarding `O=C1CCCCCCCCCCCC(=O)OCCO1`, the Potency entry in [1], in [3], in assay [7], in assay [4], in assay [9] and in [8] was “inactive” each time. For the same molecule, the Potency entry in assay [5] was “inactive”.

For `O=C(Cl)c1cc(C(=O)Cl)cc(C(=O)Cl)c1`, the Potency entry in [1], in assay [6] and in assay [8] was “inactive” throughout. Moreover, the Potency in assay [4] was 49 µM (active).

In the case of `CC(C)=CCC/C(C)=C/CC/C(C)=C/CO`, the Potency entry in [1], in assay [6], in [3], in assay [8] and in assay [5] was “inactive” throughout.

`C/C=C/C(=O)CC`: the cytotoxicity in [1] is 0.505% [at 15.8 µM]. In addition, the results for the cytotoxicity increase in [2] and in [6] were 2.71% [at 15.8 µM] and 1.29% [at 15.8 µM], respectively. In addition, in assay [3], the activity change, negative = cytotoxic is 0.412% [at 15.8 µM]. In addition, the values for the activity change, negative = cytotoxicity in assay [7], in assay [4] and in [8] were 0.822% [at 15.8 µM], 0.36% [at 15.8 µM] and 4.66% [at 15.8 µM], respectively. Also, the activity change in assay [9] was 0.377% [at 15.8 µM, stronger effect = higher value].

Take `O=C(Nc1ccccc1)c1ccccc1O`: the Potency entry in assay [10], in assay [1], in [3], in [4], in assay [9] and in assay [8] was “inactive” each time. The Potency entry in assay [5] was “inactive”.

In the case of `OCc1cc(C(O)CNCCCCCCOCCCCc2ccccc2)ccc1O` (centres undefined), the Potency result in assay [1], in assay [9], in assay [8] and in assay [5] was “inactive” each time. Moreover, the figures for the Potency in assay [2] and in assay [7] were 23.9 µM (active) and 19 µM (active), respectively.

As to `CC1=CC[C@H](C(C)C)C=C1`, the Potency entry in assay [10], in assay [3], in assay [7], in [4], in [9] and in assay [8] was “inactive” each time. Also, in assay [5], the Potency result is “inactive”.

As to `CCOC(=O)Cc1cccc2ccccc12`, the Potency entry in [10], in assay [6], in [3], in [7], in assay [4] and in [9] was “inactive” throughout. Further, in assay [2], the Potency was 21.9 µM (active).

Consider `CCCCCCCCCCO[C@@H]1O[C@H](CO)[C@@H](O)[C@H](O)[C@H]1O`, for which the Potency result in assay [1], in [6], in [3], in assay [4], in [9] and in [8] was “inactive” throughout. Also, the Potency entry in [5] is “inactive”.

`CN(C)C(=O)NC1(c2ccccc2)CCN(CC[C@@]2(c3ccc(F)c(F)c3)CN(C(=O)c3ccccc3)CCO2)CC1`: the Potency entry in assay [10], in [1], in assay [3], in assay [9], in assay [8] and in assay [5] was “inactive” each time.

On to `C[C@H](CCC(=O)O)[C@H]1CC[C@H]2[C@@H]3CC[C@@H]4C[C@H](O)CC[C@]4(C)[C@H]3C[C@H](O)[C@]12C`, for which the Potency result in assay [1], in [3], in assay [7], in [8] and in assay [5] was “inactive” each time.

Consider `O=C(O)c1ccc(-n2nc(-c3ccccc3O)nc2-c2ccccc2O)cc1`, for which the Potency result in assay [10], in [2], in assay [6], in assay [3], in [7] and in assay [4] was “inactive” in each case. The Potency entry in assay [9] and in assay [5] was “inactive” in each case.

Consider `c1ccc(C(O[C@H]2CCCN(CCc3ccc4c(c3)OCO4)C2)c2ccccc2)cc1`, for which the Potency result in assay [10], in assay [1], in [3], in assay [4], in [9] and in assay [8] was “inactive” in each case.

For `CCOC(=O)COC(=O)c1cc(Oc2ccc(C(F)(F)F)cc2Cl)ccc1[N+](=O)[O-]`, the Potency entry in [1], in [2], in assay [3], in [9], in assay [8] and in [5] was “inactive” each time. In addition, the Potency in [4] was 49 µM (active).

With `COc1cc2nc(Cl)nc(N)c2cc1OC`, the Potency entry in assay [10], in [1], in [3], in [9], in [8] and in assay [5] was “inactive” each time.

In the case of `O=C(NCC1CN(c2ccc(N3CCOCC3=O)cc2)C(=O)O1)c1ccc(Cl)s1` (centres undefined), the Potency entry in assay [10], in [6], in assay [3], in assay [7], in [4] and in assay [9] was “inactive” in each case. In addition, the Potency result in assay [8] was “inactive”.

For `C[N+]1(C)CCC(OC(=O)C(O)(c2ccccc2)C2CCCC2)C1` (centres undefined), the Potency in [1] is 26.8 µM (active). Further, the Potency entry in assay [3], in assay [7], in assay [4], in [8] and in [5] was “inactive” throughout.

On to `Cc1cccc(C)c1OCC(=O)N[C@@H](Cc1ccccc1)[C@@H](O)C[C@H](Cc1ccccc1)NC(=O)[C@H](C(C)C)N1CCCNC1=O`, for which the Potency entry in assay [1], in assay [2], in assay [3], in [9], in assay [8] and in assay [5] was “inactive” throughout. Besides, the Potency in assay [7] is 23.9 µM (active).

For `CN(C)c1ccc(C(c2ccccc2)c2ccc(N(C)C)cc2)cc1`, the Potency entry in assay [1], in assay [2], in assay [6], in assay [4], in [9] and in assay [8] was “inactive” each time.

As for `CCN(CC)CCOC(=O)C(Cc1cccc2ccccc12)CC1CCCO1` (centres undefined), the Potency entry in assay [2], in [6], in [3], in [4], in [9] and in assay [8] was “inactive” throughout.

Take `CCCCCCOC(=O)NC(=N)c1ccc(NCc2nc3cc(C(=O)N(CCC(=O)OCC)c4ccccn4)ccc3n2C)cc1`: the Potency result in assay [10], in [1], in [9], in [8] and in assay [5] was “inactive” in each case. Besides, the Potency in [7] and in assay [4] was 9.52 µM (active) each time.
